Consider 40 compounds from PubChem BioAssay (EPA / NIEHS).

Each structure is given as a SMILES string. The source made the active and inactive calls. Rule for the calls: active = hit-call score of the fitted dose curve at least 0.9, where 1 is the maximum; inactive = score below 0.9.

Read-out in the assay: Matrix Metallopeptidase 1 (MMP1), MMP1 (gene 4312)
In words: BSK_BE3C_MMP1: BioMAP Diversity Plus: BE3C Assay for Matrix Metallopeptidase 1 (MMP1) Biomarker Activity (AID 2283024). Particulars: primary human bronchial epithelial cells; actives raise or lower the signal. How it is done: BSK_BE3C is a cell-based, multiplexed-readout assay that uses bronchial epithelial cell, a human lung primary cell, with measurements taken at 24 hours after chemical dosing in a 96-well plate.BSK_BE3C_MMP1 is an assay component measured in the BSK_BE3C assay. It measures MMP-1 antibody related to regulation of gene expression using ELISA technology.Data from the assay component BSK_BE3C_MMP1 was analyzed into 1 assay endpoint. This assay endpoint, BSK_BE3C_MMP1, was analyzed with bidirectional fitting relative to DMSO as the negative control and baseline of activity. Using a type of binding reporter, gain or loss-of-signal activity can be used to understand changes in the signaling as they relate to the gene MMP1. Furthermore, this assay endpoint can be referred to as a primary readout, because this assay has produced multiple assay endpoints where this one serves a signaling function. To generalize the intended target to other relatable targets, this assay endpoint is annotated to the protease intended target family, where the subfamily is matrix metalloproteinase.
The levels of cell surface (or secreted, indicated by the prefix "s") biomarker endpoints were measured by ELISA. Overt cytotoxicity to cells in confluent adherent cultures (all systems other than the BT system) was assessed by measuring total protein levels using sulforhodamine B (SRB) staining in parallel cultures at the time of biomarker measurements, indicated as SRB endpoints. For proliferation assays for adherent cell types, individual cell types are cultured at sub-confluence and relative cell numbers quantified by SRB staining at time points optimized for each system (48 h: 3C and CASM3C systems; 72 h: BT and HDF3CGF systems; 96 h: SAg system). SRB was performed by staining cells with 0.1% SRB after fixation with 10% TCA and reading wells at 560 nm.Viability and proliferation of PBMC (T cells) was quantified by Alamar Blue reduction for the SAg and BT systems. For PBMC viability (referred to as PBMC Cytotoxicity within the assay endpoint names), cells were plated (75,000/well in a 96-well plate) and then chemical samples added for 1 h before addition of activators, SEB and TSST-1 (20 ng/mL final concentration each). Cells were incubated for 90 h. Then, Alamar Blue (20 uL/well) (Invitrogen, Cat DAL1100) was added for 6 h, and the plates were read with a fluorescence microplate reader at 546/580 nm (excitation/emission). For PBMC proliferation, cells were plated and activated as above but incubated for only 16 h prior to addition of Alamar Blue. Plates were read after 6 h.
On to `CCCCCCCC(=O)OC`, for which the outcome was inactive. One may read the AC50 as the concentration at which the activity in the assay is half-maximal. Consider `CC(=O)[C@@]1(O)CC[C@H]2[C@@H]3CCC4=CC(=O)CC[C@]4(C)[C@H]3CC[C@@]21C`, for which the AC50 is 8.47 µM (active). Regarding `Cc1occc(=O)c1O`, the outcome was inactive. For the compound `CC(C)c1cccc(C(C)C)c1NC(=O)NS(=O)(=O)c1cc(C(C)(C)O)co1`, the result was inactive. In the case of `CC1(C)C(=O)NC(=O)N1CO`, the outcome was inactive. The same measure, in the same setting: in the case of `OCC(O)CO` it was “inactive”; in that of `CN(C)CCCN(C)CCCN(C)C`, “inactive”; in that of `c1ccc2occc2c1`, “inactive”.

In the case of `Cn1cnc2c1c(=O)[nH]c(=O)n2C`, the outcome was inactive.

Turning to `CCC(C)N(C)C(=O)c1cc2ccccc2c(-c2ccccc2Cl)n1` (stereo not given), the outcome was inactive.

Take `C/C=C/c1ccc(OC)cc1`: the outcome was inactive.

In the case of `CCCCC(CC)COC(=O)CCCCCCCC(=O)OCC(CC)CCCC` (stereo not given), the result was inactive. As for `Nc1nc(Cl)nc2c1ncn2[C@H]1C[C@H](O)[C@@H](CO)O1`, the outcome was inactive. On to `CCc1nc(N)nc(N)c1-c1ccc(Cl)cc1`, for which the outcome was inactive. Take `CCCCOC(=O)CCCCC(=O)OCCCC`: the outcome was inactive. Same read-out and setting: in the case of `CCCCCCC(C=O)=Cc1ccccc1` it was “inactive”; in that of `Cc1ccc(C(C)(C)C)c(O)c1`, “inactive”; in that of `CC(C)c1cccc(C(C)C)c1`, “inactive”. Turning to `CCOCCOCCO`, the outcome was inactive.

For the compound `CC(C)(C)c1ccccc1`, the outcome was inactive.

Consider `CC(=O)OCC(COC(C)=O)OC(C)=O`, for which the result was inactive. Turning to `CC(=O)S[C@H](C(=O)N[C@H]1Cc2ccccc2[C@H]2CCC[C@@H](C(=O)O)N2C1=O)C(C)C`, the outcome was inactive.

For `CCCC[C@H]1CN(CC2CCOCC2)C(=O)OC12CCN(C1(C)CCN(C(=O)c3c(C)ncnc3C)CC1)CC2`, the result was inactive.

`OCC(CO)n1cnc(-c2ccc(F)cc2)c1-c1ccnc(Oc2ccccc2)n1`: the concentration at half-maximal activity (AC50) was 0.594 µM (active).

With `CN(C)C(=O)NC1(c2ccccc2)CCN(CC[C@@]2(c3ccc(F)c(F)c3)CN(C(=O)c3ccccc3)CCO2)CC1`, the outcome was inactive.

Turning to `C/C=C/C=C/C(=O)O`, the result was inactive.

As to `COC(=O)CCC(=O)OC`, the result was inactive. `CC(COCC(C)OC(=O)c1ccccc1)OC(=O)c1ccccc1` (stereo not given): the outcome was inactive.

As for `O=NO`, the outcome was inactive. For `O=C(NS(=O)(=O)/C=C/c1cccs1)c1ccc(F)cc1Br`, the AC50 is 1.31 µM (active).

For the compound `COc1ccc(OC(F)(F)F)cc1CN[C@H]1CCCN[C@H]1c1ccccc1`, the outcome was inactive.

Consider `NC(=Nc1ccccc1)Nc1ccccc1`, for which the result was inactive. For `CCc1cc(C2=C(C(=O)O)N(c3ccccc3C(F)(F)F)S(=O)(=O)c3ccccc32)cc2c1OCO2`, the AC50 is 10.8 µM (active). Turning to `CC1=C(C)S(=O)(=O)CCS1(=O)=O`, the outcome was inactive.

For `NCCOCCOCCN`, the outcome was inactive. Still for that read-out and setting: in the case of `COC(=O)CCCC(=O)OC` it was “inactive”; in that of `O=C(O)c1[nH]n(-c2ccc(S(=O)(=O)O)cc2)c(=O)c1N=Nc1ccc(S(=O)(=O)O)cc1`, “inactive”. For the compound `Cc1ccc(-c2cc(C(F)(F)F)nn2-c2ccc(S(N)(=O)=O)cc2)cc1`, the AC50 was 31.7 µM (active). `CCCCCCCCCC[N+](C)(C)[O-]`: the result was inactive.

For `CC(=O)CC(c1ccccc1)c1c(O)c2ccccc2oc1=O` (stereo not given), the outcome was inactive.
